# From PubChem
# LYP inh 2: PTPN22 phosphatase inhibitors, primary screen, biochemical, DiFMUP fluorescence, 2 µM; inhibition, % at 2 µM; recombinant LYP catalytic domain; Tyrosine-protein phosphatase non-receptor type 22 (Homo sapiens), Q9Y2R2; hit rate 0.21% among 96,000;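 active = inhibition at 2 µM at or above a set limit, the screen mean plus 3 SD, cut at about 24% in these data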;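 also: 0% = DMSO with enzyme and 100% = enzyme fully blocked by orthovanadate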
# Target sequence (Q9Y2R2 whole entry, looked up, the tested form may be a part): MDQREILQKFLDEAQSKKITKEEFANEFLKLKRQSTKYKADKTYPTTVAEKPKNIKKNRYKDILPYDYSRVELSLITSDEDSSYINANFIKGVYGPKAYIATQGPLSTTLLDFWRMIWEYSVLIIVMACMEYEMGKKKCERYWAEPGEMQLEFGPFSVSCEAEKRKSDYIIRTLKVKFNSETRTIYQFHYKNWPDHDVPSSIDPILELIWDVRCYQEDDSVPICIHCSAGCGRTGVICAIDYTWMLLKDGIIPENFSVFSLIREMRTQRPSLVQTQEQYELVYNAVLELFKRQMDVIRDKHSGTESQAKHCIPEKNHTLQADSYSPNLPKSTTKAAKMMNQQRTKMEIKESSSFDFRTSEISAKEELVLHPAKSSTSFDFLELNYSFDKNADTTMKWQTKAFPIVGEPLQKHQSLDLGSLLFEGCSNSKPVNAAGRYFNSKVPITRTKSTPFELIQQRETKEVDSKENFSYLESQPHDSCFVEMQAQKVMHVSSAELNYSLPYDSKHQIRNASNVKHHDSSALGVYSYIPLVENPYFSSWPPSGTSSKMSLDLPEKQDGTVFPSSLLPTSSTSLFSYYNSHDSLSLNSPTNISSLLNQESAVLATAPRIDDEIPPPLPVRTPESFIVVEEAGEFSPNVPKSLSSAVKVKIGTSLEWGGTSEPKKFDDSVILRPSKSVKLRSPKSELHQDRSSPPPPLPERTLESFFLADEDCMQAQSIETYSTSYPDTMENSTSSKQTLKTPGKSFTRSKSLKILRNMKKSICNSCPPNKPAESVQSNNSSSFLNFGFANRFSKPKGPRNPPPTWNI
# PLAP activator: PLAP enzyme activators, biochemical, luminescence, HTS. Alkaline phosphatase, placental type (Homo sapiens), P05187. purified PLAP enzyme, luminescent substrate read-out; active compounds read high. activation fold at 20 µM. hit rate 1.2% among 96,000; in the data active = activation fold above about 2
# MRP reversal: reversal of MRP1-mediated doxorubicin resistance, primary screen, H69AR cells, doxorubicin co-treatment. H69AR cells + 2 uM doxorubicin, CellTiter-Glo, 72 h. differential viability (reversal), % at 10 µM. hit rate 0.04% among 85,000. AID 602, 2007;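 active = viability drop by adding the cancer drug above about 55%, with treated viability meeting a 40% cutoff, limit read from the data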;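 also: viability without doxorubicin minus viability with 2 µM doxorubicin for each compound; larger differential means the compound sensitizes cells more to doxorubicin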
# PTPN22 act: LYP phosphatase activators, primary screen, biochemical, DiFMUP fluorescence, 2 µM | Tyrosine-protein phosphatase non-receptor type 22 (Homo sapiens), Q9Y2R2 | recombinant LYP; 0 = plate median, 100 = signal doubled | activation, % at 2 µM | hit rate 0.11% among 96,000 | AID 697, 2007;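 active = activation at 2 µM above a set limit, the mean plus 5 SD, cut at about 37% in these data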
# FAK blocker: FAK kinase inhibitors, primary screen, biochemical; Focal adhesion kinase 1 (Homo sapiens), Q05397; biochemical FAK kinase activity assay; inhibition, %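 (tested at 7 µM)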; hit rate 0.84% among 97,000; in the data active = inhibition above about 19%;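 also: 0% = DMSO and 100% = reference compound high control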
# MRP-1 activ: H69AR viability gain despite doxorubicin, primary screen, MRP-1 activator project, H69AR cells, CellTiter-Glo; viability increase, % at 10 µM; viability rescue; hit rate 0.61% among 140,000; AID 799, 2007;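 active = viability gain under doxorubicin at or above a set limit, the compound median plus 3 SD, cut at about 4.7% in these data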;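 also: MRP-1 overexpressing cells given doxorubicin 25 µM after compound pretreatment; 18-22 h compound pretreatment then 72 h with doxorubicin before readout; 0% = doxorubicin-only wells and 100% = vehicle-treated cells without doxorubicin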
# An asterisk follows results filed as active; . = not tested or not shown. In the library only some 2.2% were active in any assay of this set; here they are far more common.
SMILES,LYP inh 2,PLAP activator,MRP reversal,PTPN22 act,FAK blocker,MRP-1 activ
CCOC(=O)N1CCN(C(=O)CCCn2c(=S)[nH]c3ccccc3c2=O)CC1,-7,1.4,-12,2,1,-1
Cc1ccc(-c2nn(CC(=O)NCc3cc(-c4nn(C)c(=O)c5ccccc45)ccc3C)c(=O)c3ccccc23)cc1,25*,1.8,1,-24,0,-3
Cn1cccc1CC(=O)N/N=C/C=C/c1ccco1,.,.,.,.,.,-1
Cc1[nH]nc2ncc(C(=O)c3ccccc3O)cc12,2,2.1*,1,-4,14,-4
COC(=O)c1sccc1NC(=O)c1ccc(OC)cc1OC,.,.,.,.,.,-2
Cc1ccc(NC(=S)NNC(=O)c2c([N+](=O)[O-])c(C)nn2C)cc1,8,2.5*,.,-7,-1,0
O=C(CCc1[nH]c2ccccc2c1Sc1ccccc1)NCCO,.,.,.,.,.,-1
CC(C)N(Cc1cc2ccccc2[nH]c1=O)C(=O)C(C)(C)C,2,1.1,-20,2,1,9.3*
N#Cc1c(-c2cccs2)nc(SCC(=O)c2cccs2)[nH]c1=O,10,1.3,.,-5,-6,5.6*
CC(=O)NCCn1c(SCc2ccc(C)cc2C)nc2ccccc2c1=O,-10,2.5*,-28,8,0,-2
Cn1nnc(NC(=O)COc2ccc(C3CCCCC3)cc2)n1,-14,1.2,13,12,1,5.3*
CC(NC(=O)C12CC3CC(CC(C3)C1)C2)c1ccc2c(c1)OCCO2 (stereo not given),-1,0.9,18,3,4,6.9*
CCOC(=O)C1=C(c2ccccc2)N=c2s/c(=C\c3ccco3)c(=O)n2C1c1cccs1 (stereo not given),9,.,.,-7,21*,-1
Cc1nc2n(n1)C(c1ccccc1)C1=C(CC(c3ccco3)CC1=O)N2 (stereo not given),-12,1.1,.,11,12,-2
N#CC1=C(N)Oc2cc(Nc3ccccc3)ccc2C1c1ccncc1 (stereo not given),-1,1.2,-18,7,4,0
CC(C)c1ccccc1NC1=CC(=O)CC(C)(C)C1,.,.,.,.,.,-2
CCCCC(C(=O)NC1CCCC1)N(Cc1ccco1)C(=O)Cn1nnc(-c2ccc(F)cc2)n1 (stereo not given),1,2.2*,.,-2,3,0
Cn1c(-c2c(N)n(C3CCCC3)c3nc4ccccc4nc23)nc2ccccc21,-1,1,-12,0,-2,-3
C/C(=N\NC(=O)C1CCCN(S(=O)(=O)c2ccccc2)C1)c1ccncc1 (stereo not given),14,1.1,.,-11,-2,-4
O=C1CC(c2nc3ccccc3[nH]2)CN1c1cccc(C(F)(F)F)c1 (stereo not given),.,.,6,.,.,7.7*
CC1CN(c2nc3c(c(=O)n(Cc4ccc(Cl)cc4)c(=O)n3C)n2C)CC(C)O1 (stereo not given),4,1.5,57*,-6,4,-5
CCC1SC2=NC(C)=C(C(=O)OC)C(c3cccs3)N2C1=O (stereo not given),3,1.4,-11,-4,0,5.5*
CCCC/C(O)=N\S(=O)(=O)c1ccc(N=NN(C)C)cc1,-4,.,8,4,-3,-2
N=C(N)SCc1cn2ccccc2n1,.,.,.,.,.,4.9*
CCOC(=O)c1c(-c2cccc([N+](=O)[O-])c2)csc1NC(=O)C1CCCCC1,.,.,.,.,-5,9.4*
SMILES,LYP inh 2,PLAP activator,MRP reversal,PTPN22 act,FAK blocker,MRP-1 activ
CCOC(=O)c1ccc(NC(=S)NC(=O)COc2ccccc2)cc1,.,.,.,.,.,-2
Cc1nnn(C23CC4CC(CC(CC(=O)Nc5ccc(C)c(C)c5)(C4)C2)C3)n1,.,.,.,.,.,-3
CCOC(=O)c1c(-c2cccs2)csc1NC(=O)CNCCN1CCOCC1,1,2*,.,-4,0,-4
Cc1ccc(C)c(NC(=O)C(Sc2nnc(-c3cccs3)o2)c2ccccc2)c1 (stereo not given),.,.,.,.,.,-3
COc1ccc(CN=C2NC(=O)CC(C(=O)Nc3ccc([N+](=O)[O-])cc3C)S2)cc1 (stereo not given),.,.,.,.,.,4
CC(C)c1ccc(-c2nc(N3CCCC3)nc3n[nH]c(N)c23)cc1,.,0.9,-16,.,.,-1
CCn1ccc(C(=O)Nc2c(C)nn(Cc3c(F)c(F)c(F)c(F)c3F)c2C)n1,.,.,.,.,.,-1
CCOc1ccc(Cn2nnc(C(=O)NCCc3ccc(Cl)cc3)c2N)cc1,-2,0.8,2,0,-3,5.1*
CN(C)[C@@H]1CCC[C@@H]1OC(=O)C(c1ccccc1)c1ccccc1,.,.,.,.,.,-1
O=C1C(Cc2ccc(Br)cc2)SC(=Nc2ccccc2)N1c1ccccc1 (stereo not given),.,.,.,.,.,-1
O=C(Nc1ccc(NC(=S)NC(=O)C(c2ccccc2)c2ccccc2)cc1)c1ccccc1,2,.,.,1,-8,.
Cc1ccc(O)c(-c2cc(C(=O)NCc3ccc4c(c3)OCO4)[nH]n2)c1,.,.,.,.,.,-1
C=CCNC(=S)NNC(=O)c1cccn(Cc2ccc(Cl)cc2Cl)c1=O,49*,1.2,.,-47,-1,-2
COc1ccc(N=CC2=C(Nc3ccc(OC)cc3)c3c(C)nn(-c4ccccn4)c3CC2)cc1,11,.,-12,-10,20*,.
CCOc1ccc(Cn2nnc(C(=O)NCCc3ccccc3)c2N)cc1,8,0.8,0,-11,-1,7.8*
Cc1ccc(C(=O)N/C(=C/c2ccco2)C(=O)NCCc2c[nH]c3ccccc23)cc1,.,.,.,.,.,-2
C/C(=N\O)C(=O)NCCN(C)C,.,.,.,.,.,-1
CCN(CC)S(=O)(=O)c1ccc(OC)c(NC(=O)COc2ccc3c(C)cc(=O)oc3c2)c1,.,.,.,.,.,-1
COC(=O)C1=CN(CC2CCCO2)C=C(C(=O)OC)C1c1ccccc1C(F)(F)F (stereo not given),4,1.1,0,0,10,-3
O=C(Nc1ccc(N2CCCC2)c(Cl)c1)c1ccco1,.,0.7,9,.,.,4.9*
COc1ccc(OC)c(C(=O)CSc2nc3ncccc3[nH]2)c1,.,2.8*,6,.,.,-4
COc1ccc(Br)cc1C(=O)Nc1cccc(-c2nnc(-c3ccco3)o2)c1,12,.,-2,-9,66*,.
COc1cccc(N=Nc2c(=O)[nH]n3c(=O)cc(C)[nH]c23)c1,-21,2*,.,16,-1,-1
c1ccc2[nH]c(CSc3nnc(-c4ccncc4)o3)nc2c1,.,2.2*,14,.,.,-5
[N-]=[N+]=CC(=O)CC(c1ccccc1)N1C(=O)c2ccccc2C1=O (stereo not given),3,2*,-13,-6,-2,1
COc1cccc(-c2nnc(SCc3nc4ccccc4[nH]3)n2N)c1,-3,1.3,-17,-1,1,-1
O=C1C(Cc2cccc([N+](=O)[O-])c2)SC(=Nc2ccccc2)N1c1ccccc1 (stereo not given),.,.,.,.,.,6.4*
